DT40 TDP1 no CPT = qHTS for Inhibitors of human tyrosyl-DNA phosphodiesterase 1 (TDP1): qHTS in cells in absence of CPT; AID 686978, 2013; DT40 Tdp1-/- hTDP1 cells, no CPT, ATP luminescence, 48 h; 15% of 420,000 active; Potency, µM (top dose mostly 46.2 µM), usual class: inhibitors; note: nearly all actives have a fitted effect of over 55% in size
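Stably hTDP1-transfected Tdp1-null chicken DT40 cells were treated with library compounds minus camptothecin and grown for at least 48 hr at 37 °C, after which cellular ATP was quantified by luminescence.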
VDR inh = Inhibitors of the vitamin D receptor (VDR): qHTS. Potency, µM, usual class: inhibitors. 0.93% of 400,000 active. Vitamin D3 receptor (Homo sapiens), P11473. VDR-SRC2-3 peptide fluorescence polarization, 2 h
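Reagent solutions, kept cold and dark, are dispensed first; compounds are then pinned in at 23 nl, plates briefly spun, and incubated 2 h at ambient temperature. Inhibition of VDR–SRC2-3 peptide binding is read by fluorescence polarization.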
PLK1 PBD inh = qHTS for Inhibitors of PLK1-PDB (polo-like kinase 1 - polo-box domain): Primary Screen; 2.8% of 360,000 active; Plk1 PBD binding of FITC phosphopeptide, fluorescence polarization; Potency, µM, actives largely listed as inhibitors; note: series mostly up to about 57 µM; nearly all actives have a fitted effect of over 65% in size
Target sequence (P53350 whole entry, looked up, the tested form may be a part): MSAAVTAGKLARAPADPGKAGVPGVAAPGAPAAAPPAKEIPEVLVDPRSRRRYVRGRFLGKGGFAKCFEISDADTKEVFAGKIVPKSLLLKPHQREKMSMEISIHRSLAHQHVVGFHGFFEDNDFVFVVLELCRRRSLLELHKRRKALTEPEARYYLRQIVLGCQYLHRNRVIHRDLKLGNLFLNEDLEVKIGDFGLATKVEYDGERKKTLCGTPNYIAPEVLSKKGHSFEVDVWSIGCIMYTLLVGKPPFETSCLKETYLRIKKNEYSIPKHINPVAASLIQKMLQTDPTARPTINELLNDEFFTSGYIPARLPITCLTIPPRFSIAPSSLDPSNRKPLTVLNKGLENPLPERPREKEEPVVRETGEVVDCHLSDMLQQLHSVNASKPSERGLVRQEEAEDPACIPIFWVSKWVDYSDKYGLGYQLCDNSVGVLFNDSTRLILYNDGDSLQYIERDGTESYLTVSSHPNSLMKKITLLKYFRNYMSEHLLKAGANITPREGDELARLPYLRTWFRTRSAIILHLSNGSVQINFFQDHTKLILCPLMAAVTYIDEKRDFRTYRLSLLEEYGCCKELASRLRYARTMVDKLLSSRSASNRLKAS
TDP1 cell CPT = qHTS for Inhibitors of human tyrosyl-DNA phosphodiesterase 1 (TDP1): qHTS in cells in presence of CPT; chicken DT40 Tdp1-/-;hTDP1 cells + 20 nM CPT, ATP luminescence, 48 h; Potency, µM (series often up to 46.2 µM), most hits filed as inhibitors; 12% of 420,000 active; AID 686979, 2013; note: nearly all actives have a fitted effect of over 55% in size
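Chicken DT40 Tdp1-/- cells stably complemented with human TDP1 were seeded at 400 cells/well in medium containing 20 nM camptothecin, exposed to pin-transferred compounds, and grown at 37 °C for at least 48 hr. Viability was read as ATP luminescence.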
KAT2A inh = qHTS Assay for Inhibitors of GCN5L2; GCN5L2 HAT assay, ThioGlo1 CoA-SH fluorescence; Potency, µM (series often up to 58.9 µM), actives largely listed as inhibitors; 0.21% of 390,000 active
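Enzyme at 20nM final was mixed with library compounds for 15 min at room temperature. Peptide H3(1-25) at 75uM, acetyl-CoA at 70uM and ThioGlo1 at 50uM were then added. Plates were read immediately and after 20 min (Ex340nm/Em540nm).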
TDP1 inh = qHTS Assay for Inhibitors of Tyrosyl-DNA Phosphodiesterase (TDP1); recombinant TDP1, AlphaScreen DNA substrate cleavage; 0.28% of 350,000 active; Tyrosyl-DNA phosphodiesterase 1 (Homo sapiens), Q9NUW8; Potency, µM (series often up to 130 µM), hits mostly inhibitors; note: nearly all actives have a fitted effect of over 40% in size
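Recombinant E. coli-expressed Tdp1 (1 nM) preincubated with compound 15 min at RT, then 5'-biotin/3'-phosphotyrosine-FITC DNA substrate (15 nM) added for 5 min. AlphaScreen beads (10 ug/ml) added, 10 min RT; tyrosine-FITC cleavage read as signal loss.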
Each line names hits and unclear results; the compound was inactive in the other large screens; ! = not confirmed by another sample. This is a sample that favours compounds with a hit; in the whole collection about 18% have one here. Calls come from the whole dose curve; as a rule, active = well fitted curve in the direction sought with a large enough effect; inconclusive = small, poorly fitted or top-dose-only effect, or another doubt; inactive = no such curve, though single readings can be large; an effect the other way counts as inactive or inconclusive.

COc1ccc(OC)c(C(=O)N2CCOc3ccc(C(C)(O)CN(C)C)cc3C2)c1 (stereo not given)	none (no result: VDR inh, PLK1 PBD inh, KAT2A inh, TDP1 inh)
COc1cc2c(cc1OC)CN(C(=O)COc1ccc(C)c(C)c1)CC2	DT40 TDP1 no CPT inconclusive, TDP1 cell CPT inconclusive
COc1ccc2[nH]c3c(NCCC4=CCCCC4)ncnc3c2c1	DT40 TDP1 no CPT 2.9µM, TDP1 cell CPT 2.6µM
CCCNC(=O)Cn1nc(-c2ccc(C)c(C)c2)c2cnc3ccc(F)cc3c21	TDP1 cell CPT inconclusive (no result: PLK1 PBD inh)
O=S(=O)(c1cccs1)N1CCN(Cc2cccc(F)c2)CC1	KAT2A inh inconclusive
O=C(NC1CC1)C1CCN(C2CCN(C(=O)CC3=CCCCC3)CC2)CC1	none
COC(=O)[C@@]1(Cc2ccc(F)cc2)[C@H]2c3cc(C(=O)N4CCCC4)n(CCO)c3C[C@H]2CN1C(=O)c1ccccc1	TDP1 cell CPT inconclusive
COCCNC(=O)c1ccc2c(Cl)c3c(nc2c1)CCC3	none (no result: TDP1 inh)
COc1ccc(C2=NOC(C(=O)NCc3cccs3)C2)cc1 (stereo not given)	DT40 TDP1 no CPT 2.9µM, TDP1 cell CPT 5.2µM, KAT2A inh inconclusive
Cc1cccc(CN2CCCC(C(=O)N3CCCCC3)C2)c1 (stereo not given)	DT40 TDP1 no CPT inconclusive (no result: TDP1 inh)
CCOc1ccc(C(=O)Nc2cc3c(cc2N2CCCC2)n(C)c(=O)c(=O)n3C)cc1OCC	DT40 TDP1 no CPT inconclusive, TDP1 cell CPT inconclusive (no result: PLK1 PBD inh)
CC1Cc2nc(SCC(=O)NCC3CCCO3)n(-c3ccc(F)cc3)c(=O)c2S1 (stereo not given)	none
Cc1onc(-c2ccccc2)c1-c1nnc(COC(=O)c2ccc(O)cc2)o1	DT40 TDP1 no CPT inconclusive, KAT2A inh inconclusive
CCCNC(=O)c1ccccc1NC(=O)COc1cccc2c1OC(C)(C)C2	DT40 TDP1 no CPT 18µM, TDP1 cell CPT inconclusive
CC(=O)C(=Nc1cccc(Cl)c1)NNc1ccccc1C	DT40 TDP1 no CPT 15µM, VDR inh inconclusive, TDP1 cell CPT inconclusive (no result: KAT2A inh, TDP1 inh)
CC1Cc2ccccc2N1CC(=O)NCc1ccccc1Cl (stereo not given)	DT40 TDP1 no CPT inconclusive, TDP1 cell CPT inconclusive
C=CC[C@@H](Cc1ccc(F)cc1)C(=O)OC[C@@H]1CCCN1C(=O)[C@@H](CC=C)CC(=O)NCCO	none
COc1ccc(-c2cc(C(C)=O)c(C)n2CCC(=O)Nc2cc(Cl)ccc2C)cc1	DT40 TDP1 no CPT 18µM, TDP1 cell CPT 21µM (no result: PLK1 PBD inh)
Fc1cc(F)cc(Nc2nc(NC3CCCC3)nc(C3CO3)n2)c1 (stereo not given)	none (no result: DT40 TDP1 no CPT, VDR inh, PLK1 PBD inh, TDP1 cell CPT, KAT2A inh)
O=C(NCc1ccc(F)cc1)c1ccc2c(c1)nc1n2CCCCC1	DT40 TDP1 no CPT inconclusive (no result: PLK1 PBD inh)
O=C(CN1CCN(Cc2ccc(F)cc2)C1=O)NCc1ccccc1	none (no result: PLK1 PBD inh)
CN(Cc1ccccc1)C(=O)C1CCN(S(=O)(=O)c2cc([N+](=O)[O-])ccc2Cl)CC1	DT40 TDP1 no CPT 23µM, TDP1 cell CPT inconclusive
C/C(=N/NC(=O)c1cccs1)c1c(C)[nH]n(-c2nc3ccccc3s2)c1=O	DT40 TDP1 no CPT 2.31µM, PLK1 PBD inh inconclusive, TDP1 cell CPT 3.66µM
O=C(c1cn(Cc2ccccc2)nc1-c1ccccc1)N1CCN(c2ccccn2)CC1	DT40 TDP1 no CPT 5.8µM, TDP1 cell CPT 5.8µM
Cc1ccc2[nH]c(=O)c(CN(Cc3ccco3)C(=O)c3ccncc3)cc2c1	DT40 TDP1 no CPT 10µM, TDP1 cell CPT 10µM
COc1ccc2c(c1)[nH]c1c(=O)n(CCC3=CCCCC3)cnc12	DT40 TDP1 no CPT 23µM, TDP1 cell CPT inconclusive
Cc1noc(-c2ccc(NCc3ccccc3)c([N+](=O)[O-])c2)n1	DT40 TDP1 no CPT inconclusive, TDP1 cell CPT 18µM (no result: PLK1 PBD inh)
COc1cc2ccc(C(C)=NNC(N)=S)cc2cc1OC	DT40 TDP1 no CPT 15µM, TDP1 cell CPT inconclusive (no result: VDR inh, KAT2A inh, TDP1 inh)
Cc1ccc(OCC(=O)Nc2ccc3c(c2)C(=O)N(CCC(=O)O)C3=O)cc1	none
COc1ccc(NC(=O)c2cc3c(=O)n4ccccc4nc3n2C)c(OC)c1	none
COc1cc(/C=N/NC(=O)COc2ccc(C)cc2)ccc1OC(=O)c1cccs1	DT40 TDP1 no CPT 25.9µM, TDP1 cell CPT inconclusive
Cc1nc(-c2ccc(S(=O)(=O)NCc3cccnc3)s2)cs1	DT40 TDP1 no CPT 21µM, TDP1 cell CPT 12µM
Cc1ccc(CNC(=O)CSCc2cccc(F)c2)cc1	DT40 TDP1 no CPT inconclusive, VDR inh inconclusive, PLK1 PBD inh 21.2µM, TDP1 cell CPT inconclusive
Cc1ccc(S(=O)(=O)Nc2cccc(C(=O)NCC(C)(C)N3CCOCC3)c2)cc1F	none
CC(=O)Nc1cccc(-c2ccnc3c2CC(C)(C(=O)NCc2ccc(F)c(F)c2)O3)c1 (stereo not given)	DT40 TDP1 no CPT 3.7µM, TDP1 cell CPT 3.7µM (no result: VDR inh, KAT2A inh, TDP1 inh)
C/C(=N/NC(=O)CNC(=O)C1COc2ccccc2O1)c1ccc2c(c1)OCCO2 (stereo not given)	none
CCn1cc(CN2CCc3c([nH]c4ccccc34)C2c2cccc(OC)c2OC)c(C)n1 (stereo not given)	PLK1 PBD inh inconclusive, TDP1 cell CPT inconclusive
CCOc1cc(/C=C(/C#N)C(=O)Nc2ccc(OC)cc2)ccc1OCc1ccc(C(=O)O)cc1	PLK1 PBD inh 26.7µM (no result: TDP1 inh)
C=C(C)[C@@H]1CC=C(CN2CCC(CCOC)(C(=O)OCC)CC2)CC1	DT40 TDP1 no CPT inconclusive, TDP1 cell CPT inconclusive
O=C1Nc2ccccc2SC1c1ccccc1Cl (stereo not given)	none (no result: KAT2A inh, TDP1 inh)
COc1ccc(S(=O)(=O)NCc2ccc(C(=O)NCCN(C)Cc3ccccc3)cc2)cc1	DT40 TDP1 no CPT 20.6µM, TDP1 cell CPT 18.4µM (no result: VDR inh, KAT2A inh, TDP1 inh)
N#CC(C(=S)Nc1ccccc1)c1nc2ccccc2[nH]1 (stereo not given)	DT40 TDP1 no CPT 5.2µM, TDP1 cell CPT 5.2µM (no result: TDP1 inh)
CCS(=O)(=O)NCCCCc1ccccc1	none
CC(=O)c1c(C)[nH]c(C(=O)OCc2ccccc2F)c1C	DT40 TDP1 no CPT 21µM, TDP1 cell CPT 15µM
CCN1C(=O)[C@H]2[C@@H](c3ccc(-c4ccc5c(c4)OCO5)c(OC)c3)N[C@@](C)(C(=O)OC)[C@H]2C1=O	DT40 TDP1 no CPT inconclusive, TDP1 cell CPT inconclusive
Cc1ccc(Nc2nc(-c3sc(NC(=O)c4ccco4)nc3C)cs2)cc1	DT40 TDP1 no CPT 13µM, TDP1 cell CPT inconclusive
N#Cc1ccccc1Cn1c(=O)n(C2CCCC2)c(=O)c2ccccc21	DT40 TDP1 no CPT 18.4µM, TDP1 cell CPT 16.4µM

Bioassay records as filed in PubChem.
